Results on 40 compounds are retold here after PubChem BioAssay (EPA / NIEHS).

One may read the AC50 as the concentration at which the activity in the assay is half-maximal.

Molecules are shown by their SMILES. Inconclusive results are not listed. Calls of active or inactive are those of the source. How the source made its calls: active means hit-call score of the fitted dose curve at least 0.9, where 1 is the maximum; inconclusive means response in the unintended direction; inactive means score below 0.9.

Read-out in the experiment: xenobiotic metabolism (CYP1A1), CYP1A1 (gene 1543)
Put plainly: CLD_CYP1A1_24hr: CellzDirect (CLD) Gene Expression Assay for xenobiotic metabolism (CYP1A1) at 24 hours (AID 2283673). As to the method: CLD_24hr is a cell-based, multiplexed-readout assay that uses hepatocyte, a human liver primary cell, with measurements taken at 24 hours after chemical dosing in a 96-well plate.CLD_CYP1A1_24hr is one of 16 assay component(s) measured or calculated from the CLD_24hr assay. It is designed to make measurements of mRNA induction, a form of inducible reporter, as detected with chemiluminescence signals by Quantitative Nuclease Protection Assay (qNPA) technology.Data from the assay component CLD_CYP1A1_24hr was analyzed at the endpoint, CLD_CYP1A1_24hr, in the positive analysis fitting direction relative to DMSO as the negative control and baseline of activity. Using a type of inducible reporter, gain-of-signal activity can be used to understand changes in the reporter gene as they relate to the gene CYP1A1. Furthermore, this assay endpoint can be referred to as a primary readout. To generalize the intended target to other relatable targets, this assay endpoint is annotated to the cyp intended target family, where subfamily is xenobiotic metabolism.
Human hepatocyte cultures were treated daily for two consecutive days with fresh dosing solutions containing appropriate concentrations of the 320 ToxCast chemicals (chemical identities were blinded to CellzDirect and other ToxCast collaborators), vehicle control (0.2% DMSO), and positive control inducers as summarized in Table 1. Due to the large number of treatment groups and chemicals examined, the ToxCast chemicals were divided into two groups (spanning two independent cultures of hepatocytes from separate donor preparations (Hu778: ToxCast plates 1 and 2; Hu776: ToxCast plates 3 and 4). Each preparation of human hepatocyte cultures was treated with respective vehicle control, medium only control, set of six positive controls/reference chemicals for the five hepatic receptor pathways, and a subset of eight of the ToxCast chemicals (indoxacarb, pyrithiobac-sodium, norflurazon, cyhalofop-butyl, methomyl, thiram, acetochlor, and propiconazole). These replicate data, coupled with internal replicates designed within the blinded ToxCast chemical library, provided additional data to evaluate interindividual differences between hepatocyte preparations and their potential impact on chemical profiles.Cell morphology and integrity were evaluated using phase-contrast microscopy as an indicator of hepatocyte cell health (Tyson & Green, 1987). Cultures for each treatment group (i.e., media, vehicle [0.2% DMSO], positive control inducers [multiple concentrations], and the ToxCast chemicals [multiple concentrations]) were observed and cell morphology was assessed relative to vehicle control cultures at each harvest time point (0, 6, 24, or 48 h). […] Images were evaluated at the conclusion of the study to assess changes in cell integrity and account for the effects of chemical exposure on uncharacteristic changes in concentration-dependent gene expression profiles. The results from these determinations of apparent cytotoxicity were annotated (yes/no) alongside the corresponding qNPA data for reference.At the conclusion of each treatment period, hepatocyte cultures (96-well) were washed with 1 volume of HBSS, lysed by addition of 25 ul ArrayPlate lysis buffer (HTG, Tucson, AZ), and 70 ul/well of Denaturation Oil, denatured by incubation at 95C for 10 min, and frozen at approximately -70C until analysis by nuclease protection assay (qNPA) (Roberts et al., 2007). For qNPA analysis, cell lysates were thawed at 50C for approximately 30 min, qNPA probes were added, and samples were incubated at 95C for 10 min to begin the detection process by denaturing the target RNA, dissociating the duplexes and secondary structure hybridization. At the conclusion of the hybridization period, S1 nuclease reagent was added to each sample to digest all nonprotected nucleotides at 50C for 60-90 min. […]
Take `CSc1nnc(C(C)(C)C)c(=O)n1N`: the result was inactive.
Regarding `CCC(CC)Nc1c([N+](=O)[O-])cc(C)c(C)c1[N+](=O)[O-]`, the AC50 is 20 µM (active).
Regarding `CNC(=O)ON=C(C)SC`, the result was inactive.
Same read-out and setting: in the case of `CC(C)=CC1C(C(=O)OCN2C(=O)C3=C(CCCC3)C2=O)C1(C)C` (stereo not given) it was “inactive”.
`N#CSCSC#N`: the compound was classed as inactive.
As to `CCCCSP(=O)(SCCCC)SCCCC`, the AC50 is 4.53 µM (active).
On the same count and under the same terms, in the case of `CCOC(=O)CC(SP(=O)(OC)OC)C(=O)OCC` (stereo not given) it was 5.29 µM (active).
Take `CCOP(=O)(SC(C)CC)N1CCSC1=O` (stereo not given): the compound was called inactive.
Regarding `O=[N+]([O-])c1cc(C(F)(F)F)c(Cl)c([N+](=O)[O-])c1Nc1ncc(C(F)(F)F)cc1Cl`, the AC50 is 0.485 µM (active).
Turning to `COP(=O)(OC)OC(Br)C(Cl)(Cl)Br` (stereo not given), the outcome was inactive.
With `CSC1=N[C@@](C)(c2ccccc2)C(=O)N1Nc1ccccc1`, the concentration at half-maximal activity (AC50) was 3 µM (active).
Same read-out and setting: in the case of `CCOP(=S)(OCC)OC(Cl)C(Cl)(Cl)Cl` (stereo not given) it was 4.46 µM (active); in that of `CCCSP(=O)(OCC)SCCC`, 2.42 µM (active).
As to `C#CC(C)(C)NC(=O)c1cc(Cl)cc(Cl)c1`, the compound was classed as inactive.
On to `CNc1cnn(-c2cccc(C(F)(F)F)c2)c(=O)c1Cl`, for which the AC50 is 5.85 µM (active).
Same read-out and setting: in the case of `CN(C)C(=O)Nc1cccc(C(F)(F)F)c1` it was 2.41 µM (active).
Take `CCCOc1nn(C(=O)NS(=O)(=O)c2ccccc2C(=O)OC)c(=O)n1C`: the outcome was inactive.
Regarding `Nc1c(Cl)cc([N+](=O)[O-])cc1Cl`, the half-maximal activity concentration (AC50) is 9.35 µM (active).
On to `Cc1ccn2nc(S(=O)(=O)Nc3c(F)cccc3F)nc2n1`, for which the compound was called inactive.
Consider `CCOP(=S)(OCC)Oc1ccc2c(C)c(Cl)c(=O)oc2c1`, for which the AC50 is 1.89 µM (active).
The same measure, in the same setting: in the case of `CCOP(=S)(OCC)SCCSCC` it was 2.7 µM (active).
The same measure, in the same setting: the result for `CCc1cccc(C)c1N(C(=O)CCl)C(C)COC` (stereo not given) reads 4.65 µM (active); that for `CCCSP(=O)(OCC)Oc1ccc(Br)cc1Cl` (stereo not given), 20 µM (active).
In the case of `CCC(=O)Nc1ccc(Cl)c(Cl)c1`, the AC50 was 5.72 µM (active).
Regarding `CON=C(C(=O)OC)c1ccccc1CON=C(C)c1cccc(C(F)(F)F)c1`, the compound was called inactive.
Still for that read-out and setting: in the case of `Nc1nc(N)nc(NC2CC2)n1` it was “inactive”.
With `CCc1cccc(CC)c1N(COC)C(=O)CCl`, the AC50 was 3.06 µM (active).
Turning to `Cc1nn(-c2cc(NS(C)(=O)=O)c(Cl)cc2Cl)c(=O)n1C(F)F`, the result was inactive.
As to `CCOP(=S)(Oc1cnc(C(C)(C)C)nc1)OC(C)C` (stereo not given), the half-maximal activity concentration (AC50) was 7.48 µM (active).
Take `CCOP(=O)(NC(C)C)Oc1ccc(SC)c(C)c1` (stereo not given): the AC50 was 20 µM (active).
As for `CCCCOC(=O)[C@@H](C)Oc1ccc(Oc2ccc(C#N)cc2F)cc1`, the result was inactive.
`C=C(C)[C@H]1Cc2c(ccc3c2O[C@@H]2COc4cc(OC)c(OC)cc4[C@@H]2C3=O)O1`: the AC50 was 3.38 µM (active).
Take `CC(C)[C@H](C(=O)O[C@H](C#N)c1cccc(Oc2ccccc2)c1)c1ccc(Cl)cc1`: the compound was classed as inactive.
The same measure, in the same setting: in the case of `CCNc1nc(Cl)nc(NC(C)(C)C#N)n1` it was “inactive”; in that of `COc1ccc(C(=CC(=O)N2CCOCC2)c2ccc(Cl)cc2)cc1OC`, “inactive”.
For the compound `CCCCN(CC)c1c([N+](=O)[O-])cc(C(F)(F)F)cc1[N+](=O)[O-]`, the AC50 is 8.49 µM (active).
Regarding `CCOC(=O)COc1cc(-c2nn(C)c(OC(F)F)c2Cl)c(F)cc1Cl`, the compound was classed as inactive.
In the case of `FC(F)C(F)(F)OCC(Cn1cncn1)c1ccc(Cl)cc1Cl` (stereo not given), the AC50 was 5.2 µM (active).
The same measure, in the same setting: in the case of `CC(C1CC1)C(O)(Cn1cncn1)c1ccc(Cl)cc1` (stereo not given) it was 11.9 µM (active).
Take `CN1COCN(Cc2cnc(Cl)s2)C1=N[N+](=O)[O-]`: the outcome was inactive.
